Screening data from PubChem BioAssay.
WRN helicase inh-1 – blocks human WRN helicase. Q14191. WRN helicase unwinding, fluorescent forked duplex, kinetic. Potency, µM (doses to about 114 µM), inactives show at the highest dose activity change, negative = inhibition, usual class: inhibitors. 360,000 tested, 0.46% active. AID 651768; also: potency is read from the fitted curve at half-maximal effect; % is scaled to controls: 0 for no effect and ±100 for the full control effect; nearly all actives have a fitted effect of over 55% in size
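WRN at 20 nM final was preincubated with compound for 15 min at room temperature; reaction started with 100 nM forked duplex oligonucleotide carrying fluorophore and quencher plus 2 mM ATP (final). Unwinding followed kinetically by red fluorescence (ex 525/em 598 nm).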
Pol kappa inh – DNA polymerase kappa (human) inhibition. Potency, µM (highest dose often 107 µM), for inactives: top-dose activity, negative = inhibition, actives largely listed as inhibitors. Q9UBT6. 400,000 tested, 0.53% active. purified Pol kappa, fluorescent DNA synthesis assay, 10 min; also: potency is read from the fitted curve at half-maximal effect; % is scaled to controls: 0 for no effect and ±100 for the full control effect
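First, compounds were pin-transferred onto 10 nM Pol kappa. After 15 min at room temperature, substrate was added to 50 nM final. Fluorescence was then measured kinetically at 0 and 10 min.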
L3MBTL1 inh-1 – blocks human L3MBTL1. 230,000 tested, 0.66% active. Potency, µM (series often up to 57.1 µM), for the others: at the highest dose activity, negative = inhibition, usual class: inhibitors. Q9Y468. AlphaScreen L3MBTL1–H3K9me1 peptide binding; also: potency is read from the fitted curve at half-maximal effect; % is scaled to controls: 0 for no effect and ±100 for the full control effect; nearly all actives have a fitted effect of over 60% in size
Target sequence (Q9Y468 whole entry, looked up): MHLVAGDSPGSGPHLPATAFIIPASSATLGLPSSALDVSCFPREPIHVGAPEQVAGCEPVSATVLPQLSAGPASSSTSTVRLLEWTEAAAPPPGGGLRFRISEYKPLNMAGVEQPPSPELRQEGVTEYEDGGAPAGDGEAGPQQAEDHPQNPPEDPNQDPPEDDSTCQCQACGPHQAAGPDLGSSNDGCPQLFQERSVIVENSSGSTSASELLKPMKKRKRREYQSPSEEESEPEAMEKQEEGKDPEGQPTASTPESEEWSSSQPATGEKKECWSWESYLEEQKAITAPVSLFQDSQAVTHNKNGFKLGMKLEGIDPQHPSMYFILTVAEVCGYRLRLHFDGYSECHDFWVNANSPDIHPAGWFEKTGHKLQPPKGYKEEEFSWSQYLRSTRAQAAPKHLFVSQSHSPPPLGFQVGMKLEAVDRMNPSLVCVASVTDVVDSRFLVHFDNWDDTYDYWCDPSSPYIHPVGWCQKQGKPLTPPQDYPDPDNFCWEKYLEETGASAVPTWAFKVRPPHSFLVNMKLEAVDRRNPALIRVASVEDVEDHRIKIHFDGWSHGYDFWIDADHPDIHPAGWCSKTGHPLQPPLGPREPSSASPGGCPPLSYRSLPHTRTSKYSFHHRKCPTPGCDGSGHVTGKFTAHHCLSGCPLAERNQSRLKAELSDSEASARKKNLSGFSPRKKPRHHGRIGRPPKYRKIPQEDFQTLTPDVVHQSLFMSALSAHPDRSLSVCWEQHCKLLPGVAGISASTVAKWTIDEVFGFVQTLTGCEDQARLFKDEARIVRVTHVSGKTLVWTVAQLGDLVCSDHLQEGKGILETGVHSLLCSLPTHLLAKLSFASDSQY
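L3MBTL1 50 nM + b-AHA-H3(1-15)K9me1 75 nM, 30 min RT; compound added, 30 min RT; streptavidin donor/Ni-chelate acceptor beads 10 ug/mL each final, 30 min RT dark; AlphaScreen read.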
Pol iota inh – DNA polymerase iota (human) inhibition; Potency, µM (series often up to 115 µM), for inactives: top-dose activity, negative = inhibition, usual class: inhibitors; Q9UNA4; Pol iota fluorescent replication assay, 10 min; AID 588590; 390,000 tested, 1% active; also: potency is read from the fitted curve at half-maximal effect
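Fluorescent replication assay read twice, at 0 min and 10 min after adding 50 nM (final) substrate. Enzyme (10 nM) and compounds were first incubated 15 min at room temperature; enzyme-free buffer wells were negative controls.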
Pol eta inh-1 – inhibitors of human DNA polymerase eta; Q9Y253; recombinant Pol eta, fluorescent DNA replication assay; Potency, µM (series often up to 114 µM), for inactives: at the highest dose activity change, negative = inhibition, actives largely listed as inhibitors; 390,000 tested, 1.2% active; also: potency is read from the fitted curve at half-maximal effect; % is scaled to controls: 0 for no effect and ±100 for the full control effect
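Pol eta at 10 nM preincubated with compounds 15 min at room temperature; reaction started with fluorescent substrate (50 nM final) and read kinetically at 0 and 10 min.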
Pol beta inh-1 – inhibitors of human DNA polymerase beta. P06746. Pol beta primer extension/strand displacement, fluorescence kinetic. Potency, µM (highest dose often 114 µM), without a hit: at the highest dose activity change, negative = inhibition, usual class: inhibitors. 340,000 tested, 1.3% active. AID 485314; also: potency is read from the fitted curve at half-maximal effect; % is scaled to controls: 0 for no effect and ±100 for the full control effect
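Values derive from four-parameter Hill fits of normalized kinetic data: reads at 0 and 10 min following addition of 50 nM substrate to 10 nM Pol beta preincubated 15 min with compound.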
Pol beta inh-2 – Human Pol beta inhibitor hit validation. shares compounds with Pol beta inh-1. Pol beta primer extension/strand displacement, fluorescence kinetic. Potency, µM, most hits filed as inhibitors. 250 tested, 87% active. AID 540280; calls by dose curve; also: potency is read from the fitted curve at half-maximal effect
Klenow counter – counter-screen for DNA polymerase beta inhibitors: Klenow fragment inhibition. shares compounds with Pol beta inh-1. Klenow exo- polymerase counter-screen, fluorescent DNA substrate. activity change, negative = inhibition, % at 57.1 µM. 250 tested, under 10 active
HIV RT counter – counter-screen for DNA polymerase beta inhibitors: HIV-1 RT inhibition; shares compounds with Pol beta inh-1; HIV-1 RT polymerase activity, counter-screen; activity % (negative = inhibition, positive = activation), % at 57.1 µM; 250 tested, under 10 active; AID 540301
POLB valid – DNA polymerase beta inhibition, radiolabeled validation; shares compounds with Pol beta inh-1; radiolabeled primer extension gel assay, phosphorimager; inhibition, % at 10 µM; 110 tested, 91% active; AID 540325;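 active = inhibition at 10 µM of 30% or more; inconclusive = no clear call, values can overlap the other calls; inactive = inhibition at 10 µM under 30%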
L3MBTL1 inh-2 – blocks human L3MBTL1 methyl-lysine binding | shares compounds with L3MBTL1 inh-1 | L3MBTL1 methyl-lysine binding inhibition, biochemical qHTS | Potency, µM, usual class: inhibitors | 500 tested, 91% active | AID 540279; also: potency is read from the fitted curve at half-maximal effect; nearly all actives have a fitted effect of over 70% in size
AlphaScreen ctr2 – counter-screen for L3MBTL1 inhibitors: AlphaScreen signal interference | shares compounds with L3MBTL1 inh-1 | AlphaScreen counterscreen, signal inhibition | Potency, µM (highest dose often 57.1 µM), inactives show top-dose activity change, negative = inhibition, most hits filed as inhibitors | 500 tested, under 10 active; also: potency is read from the fitted curve at half-maximal effect; 0% is about no effect
TbPGK inh – TbPGK inhibition, hit validation. Potency, µM (highest dose often 57.5 µM), for inactives: at the highest dose activity change, negative = inhibition, actives largely listed as inhibitors. 500 tested, 79% active. TbPGK coupled GAPDH assay, Kinase-Glo luminescence. AID 686980. shares compounds with Pol kappa inh; also: potency is read from the fitted curve at half-maximal effect; % is scaled to controls: 0 for no effect and ±100 for the full control effect; nearly all actives have a fitted effect of over 65% in size
POLI cherry-pick – Inhibitors of human DNA polymerase iota, confirmation. shares compounds with Pol kappa inh. Pol iota primer extension, TAMRA/BHQ fluorescence. Potency, µM, usual class: inhibitors. 1,500 tested, 77% active. AID 720496; also: potency is read from the fitted curve at half-maximal effect
Pol eta inh-2 – Pol eta (human) inhibition, cherry-pick confirmation; Pol eta primer extension, TAMRA/BHQ fluorescence, 10 min; AID 720502; 2,600 tested, 64% active; shares compounds with Pol eta inh-1; Potency, µM, most hits filed as inhibitors; also: potency is read from the fitted curve at half-maximal effect
WRN helicase inh-2 – confirmation of human WRN helicase inhibitors. shares compounds with WRN helicase inh-1. AID 720497. 610 tested, 63% active. WRN helicase DNA unwinding, fluorescence kinetic. Potency, µM (top dose mostly 57.1 µM), for the others: at the top dose activity, negative = inhibition, actives largely listed as inhibitors; also: potency is read from the fitted curve at half-maximal effect; nearly all actives have a fitted effect of over 65% in size
TO DNA binding – DNA binding via thiazole orange displacement. 610 tested, 10% active. shares compounds with WRN helicase inh-1. thiazole orange DNA binding displacement, fluorescence. Potency, µM (highest dose often 57.1 µM), without a hit: at the highest dose activity change, negative = inhibition, actives largely listed as inhibitors;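 also: drop in dye fluorescence marks compound binding to DNA; potency is read from the fitted curve at half-maximal effect; % is scaled to controls: 0 for no effect and ±100 for the full control effect; nearly all actives have a fitted effect of over 60% in size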
BLM counter – BLM helicase inhibition, WRN selectivity check; 610 tested, 60% active; Potency, µM (titrated, usually from 57.1 µM), for inactives: top-dose activity change, negative = inhibition, most hits filed as inhibitors; Recombinant BLM helicase DNA unwinding, red fluorescence; shares compounds with WRN helicase inh-1; also: potency is read from the fitted curve at half-maximal effect; nearly all actives have a fitted effect of over 60% in size
An asterisk follows results filed as active; u = inconclusive; x = not tested or not shown; [ ] = remark or other dose. Most compounds without a hit are left out; they make up all but 2.5% or so of the library. Unless noted, calls follow the shape of the dose curve; as a rule, active = well fitted curve in the direction sought with a large enough effect; inconclusive = small, poorly fitted or top-dose-only effect, or another doubt; inactive = no such curve, though single readings can be large; an effect the other way counts as inactive or inconclusive.

SMILES	WRN helicase inh-1	Pol kappa inh	L3MBTL1 inh-1	Pol iota inh	Pol eta inh-1	Pol beta inh-1	Pol beta inh-2	Klenow counter	HIV RT counter	POLI cherry-pick	Pol eta inh-2	others
Cc1ccc(OCCNC(=O)Cc2ccc(S(=O)(=O)N3CCOCC3)s2)cc1	-12.2%	-2.0%	x	12.7%	-20.7%	-0.4%	x	x	x	x	x
O=C(Nc1cccc(S(=O)(=O)NC2=NCCC2)c1)c1cc(-c2ccco2)nc2ccccc12	u	31.6µM*	7.08µM*	8.91µM*	10µM*	3.55µM*	4.47*	-39.4	6.1	33.6*	23.9*
Cc1oc(C(=O)O)cc1COc1cccc2cccnc12	u	u	28.2µM*	10µM*	8.91µM*	10µM*	15.8*	-22.6	2.0	67*	u
O=C(COC(=O)Cc1ccc(S(=O)(=O)N2CCOCC2)s1)NCc1ccccc1	-4.4%	-21.2%	-1.6%	16.8%	u	0.1%	x	x	x	x	x
COC(=O)c1ccccc1NC(=O)c1noc2c1CCC2	u	u	28.2µM*	20µM*	20µM*	10µM*	31.6*	-33.1	6.7	37.7*	30.1*	POLB valid=72.7*;L3MBTL1 inh-2=9.47*;AlphaScreen ctr2=3.7%;WRN helicase inh-2=17.1µM*;TO DNA binding=-20.0%;BLM counter=4.82µM*
COc1ccc(-n2nnnc2SCC(=O)c2ccc(O)c(O)c2)cc1	15.8µM*	39.8µM*	u	u	39.8µM*	20µM*	12.6*	-29.5	9.7	x	x	WRN helicase inh-2=6.81µM*;TO DNA binding=u;BLM counter=10.8µM*
O=C(Nc1cccc(Br)c1)c1ccc2nc(N3C(=O)CCC3=O)sc2c1	u	-1.0%	-1.1%	7.7%	u	2.0%	x	x	x	x	x
Cc1nn(-c2ccccc2)c2nc(-c3ccco3)cc(C(=O)O)c12	u	28.2µM*	11.2µM*	u	7.94µM*	14.1µM*	25.1*	-36.9	u	x	30.1*	POLB valid=65.0*;L3MBTL1 inh-2=1.06*;AlphaScreen ctr2=2.5%;WRN helicase inh-2=u;TO DNA binding=-25.1%;BLM counter=-14.7%
COc1ccc(-c2cc(=O)oc3c(O)c(O)ccc23)cc1	12.6µM*	u	x	u	7.94µM*	10µM*	6.31*	-9.2	16.9	67*	u	TbPGK inh=9.19µM*;WRN helicase inh-2=5.41µM*;TO DNA binding=-4.6%;BLM counter=3.83µM*
O=C(NCCC1=CCCCC1)C1CCC(CNc2c(N3CCCC3)c(=O)c2=O)CC1 (stereo not given)	5.6%	10.7%	x	4.7%	-20.6%	21.7%	x	x	x	x	x
Cc1c(O)cc2c(c1O)C(=O)CC(c1ccc(O)cc1)O2 (stereo not given)	-8.3%[11.6 µM]	14.1µM*	3.98µM*	u	8.91µM*	1.26µM*	5.01*	-20.5	26.5	x	u	L3MBTL1 inh-2=6.7*;AlphaScreen ctr2=6.8%
Cc1cc(-c2csc(NC(=O)c3cc4ccccc4o3)n2)c(C)n1C	-8.1%	-32.3%	u	-7.3%	-0.8%	0.2%	x	x	x	x	x
Cc1ccc(-c2cnc(C3CC3)o2)cc1S(=O)(=O)Nc1cccc(C#N)c1	x	-0.9%[60.1 µM]	x	-5.9%	x	-14.8%	x	x	x	x	x
COc1ccc(NS(=O)(=O)c2ccc(N)c(C(=O)O)c2)cc1	-0.6%	-1.1%	-2.8%	0.5%	2.4%	-1.4%	x	x	x	x	x
COC(=O)c1c(C)[nH]c(C(=O)C(C)OC(=O)C2CC(=O)N(CCc3ccccc3)C2)c1C (stereo not given)	-6.1%	-3.2%	28.2µM*	2.2%	-14.4%	x	x	x	x	x	x	L3MBTL1 inh-2=26.7*;AlphaScreen ctr2=4.6%
O=C1NC(c2cccc([N+](=O)[O-])c2)Oc2ccccc21 (stereo not given)	-27.5%	0.4%	x	26.8%	-8.2%	13.2%	x	x	x	x	x
CCOC(=O)c1ccccc1NC(=O)c1ccc2nccnc2c1	-12.3%	u	u	u	20µM*	8.91µM*	28.2*	-3.4	3.5	u	30.1*	POLB valid=54.1*
COc1ccc(NC(=O)CN(C)S(=O)(=O)c2ccc3c(c2)n(C)c(=O)c(=O)n3C)cc1	4.0%	0.3%	x	10.3%	1.8%	-2.1%	x	x	x	x	x
CC1CCCCC1NC(=O)COC(=O)c1c2c(nc3ccccc13)/C(=C/c1ccco1)CC2 (stereo not given)	u	10µM*	u	3.55µM*	8.91µM*	11.2µM*	17.8*	-27.0	-4.8	33.6*	21.3*
Nc1sc2c(c1C(=O)NC1CCS(=O)(=O)C1)CCCC2 (stereo not given)	2.6%	-7.9%	-1.0%	u	-25.9%	2.1%	x	x	x	x	x
